Structures are written as SMILES. About 83,000 compounds went through this panel and 20% of them were active in at least one assay; those are over-represented in the sample as a whole.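 Each cell line was grown in a 96-well plate and treated with one concentration of compound for 48 hours. Values below 10 were considered active.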 A number with no mark means an inactive call. The source made the active and inactive calls.

What all share (test): NCI-60 one-dose screen, 48 h (100 = growth as untreated, 0 = no growth, -100 = all killed)
One assay deals with HCT-15 colon. The following applies: 10 µM unless noted.
The next assay relates to HT29 colon. Particulars: 10 µM unless noted.
The test system of the next assay is SNB-19 CNS. The following applies: 10 µM unless noted.
In a further assay the test system is U251 CNS. The following applies: 10 µM unless noted.
For another assay, the system named is PC-3 prostate. Particulars: 10 µM unless noted.
The test system of the next assay is SK-MEL-5 melanoma. The following applies: 10 µM unless noted.
The subject of a further assay is UACC-62 melanoma. Particulars: 10 µM unless noted.
A further assay has as its system LOX IMVI melanoma. Particulars: 10 µM.
Another assay has as its system SK-MEL-28 melanoma. The following applies: 10 µM unless noted.
Another assay relates to SK-MEL-2 melanoma. The following applies: 10 µM unless noted.
A further assay has as its system EKVX NSCLC. The following applies: 10 µM unless noted.
The next assay concerns SN12C renal. The following applies: 10 µM unless noted.
A further assay concerns UO-31 renal. The following applies: 10 µM unless noted.
The next assay deals with TK-10 renal. Particulars: 10 µM unless noted.
The next assay relates to ACHN renal. The following applies: 10 µM unless noted.
Another assay relates to CAKI-1 renal. The following applies: 10 µM unless noted.
The test system of another assay is A498 renal. Particulars: 10 µM unless noted.
A further assay has as its system CCRF-CEM leukemia. Particulars: 10 µM unless noted.
For the next assay, the system named is MOLT-4 leukemia. Particulars: 10 µM unless noted.

For the compound `Cn1cc(-c2cc(N)n3nc(-c4cn(C)c5ncccc45)cc3n2)c2cccnc21`, the growth was -91.7% (active) with HCT-15 colon; -66.7% (active) with HT29 colon; 101% in the assay on SNB-19 CNS; -46.1% (active) with U251 CNS; 79.7% with PC-3 prostate; 68.4% in the assay on SK-MEL-5 melanoma. Besides, the growth with UACC-62 melanoma was 102%; in the assay on LOX IMVI melanoma, -100% (active); in the assay on SK-MEL-28 melanoma, 106%; in the assay with SK-MEL-2 melanoma, 95.8%; in the assay on EKVX NSCLC, 95%; in the assay with SN12C renal, 90%. In addition, the growth was 89.2% in the assay on UO-31 renal; 86% in the assay with TK-10 renal; 109% in the assay with ACHN renal; 86.5% in the assay on CAKI-1 renal; 87.2% in the assay on A498 renal; 85.2% in the assay with CCRF-CEM leukemia. Besides, the growth with MOLT-4 leukemia was 53.5%.
On to `CC(C)(C)OC(=O)/C=C/c1cccc2c1C(=O)NC(C)(c1cc3cc(Cl)ccc3oc1=O)N2` (stereo not given), for which the growth in the assay with HCT-15 colon is 40.3%; in the assay with HT29 colon it was 44.3%; in the assay with SNB-19 CNS, 42.1%; with U251 CNS, 42.4%; in the assay with PC-3 prostate it was 12.5%; in the assay with SK-MEL-5 melanoma it was 28.4%. Further, the growth in the assay on UACC-62 melanoma is 36%; in the assay with LOX IMVI melanoma, 41.1%; in the assay with SK-MEL-28 melanoma it was 53.7%; in the assay with SK-MEL-2 melanoma, 43.6%; in the assay with EKVX NSCLC, 36.2%; with SN12C renal, 50%. For the same compound, the growth in the assay on UO-31 renal was 20.8%; with TK-10 renal, 66.2%; with ACHN renal, 19.6%; in the assay with CAKI-1 renal, 42.4%; in the assay with A498 renal, 102%; with MOLT-4 leukemia it was -14.6% (active).
`CCOC(=O)c1ccc(Nc2nc(NN)nc(-c3ccc(OC)cc3)c2C#N)cc1`: the growth with HCT-15 colon was 106%; with HT29 colon it was 115%; in the assay on SNB-19 CNS, 92.2%; in the assay on U251 CNS it was 106%; in the assay on PC-3 prostate, 85.2%; in the assay with SK-MEL-5 melanoma, 90.1%. Also, the growth in the assay with UACC-62 melanoma was 93.4%; with LOX IMVI melanoma, 114%; with SK-MEL-28 melanoma it was 113%; with SK-MEL-2 melanoma, 114%; in the assay on EKVX NSCLC, 118%; in the assay with SN12C renal, 114%. Further, the growth in the assay on UO-31 renal was 93.8%; in the assay with TK-10 renal it was 120%; in the assay on ACHN renal, 113%; with CAKI-1 renal, 105%; in the assay with A498 renal, 118%; in the assay on CCRF-CEM leukemia, -5.35% (active). Also, the growth with MOLT-4 leukemia was 36.1%.
On to `Cn1cc(-c2cc(N)n3nc(-c4c[nH]c5ccccc45)cc3n2)c2cccnc21`, for which the growth is -10.2% (active) in the assay on HCT-15 colon; -38.1% (active) with HT29 colon; 59.9% with SNB-19 CNS; 20% in the assay on U251 CNS; 5.88% (active) with PC-3 prostate; 23.1% with SK-MEL-5 melanoma. The growth was -84% (active) in the assay on UACC-62 melanoma; -85.8% (active) in the assay with LOX IMVI melanoma; -81.6% (active) with SK-MEL-28 melanoma; 64.5% with SK-MEL-2 melanoma; 85.6% with EKVX NSCLC; 12.4% in the assay with SN12C renal. In addition, the growth is 12.2% in the assay on UO-31 renal; 92% in the assay on TK-10 renal; 3.49% (active) in the assay with ACHN renal; 23.9% in the assay on CAKI-1 renal; 129% in the assay on A498 renal; -21.5% (active) in the assay on CCRF-CEM leukemia. In addition, the growth with MOLT-4 leukemia is -29.4% (active).
For the compound `C=C1CCC2C3(C)COC(c4cccs4)OC3CCC2(C)C1CC(Sc1ccccc1)C1=CCOC1=O` (stereo not given), the growth in the assay with HCT-15 colon is 44.3%; in the assay with HT29 colon, 69.4%; in the assay on SNB-19 CNS, 95.4%; in the assay with U251 CNS, 69.1%; with PC-3 prostate, 53.5%; in the assay with SK-MEL-5 melanoma it was 89.2%. Moreover, the growth is 71.7% in the assay on UACC-62 melanoma; -77.9% (active) in the assay with LOX IMVI melanoma; 99.4% in the assay with SK-MEL-28 melanoma; 98.2% in the assay with SK-MEL-2 melanoma; 116% in the assay with EKVX NSCLC; 46.4% in the assay on SN12C renal. Besides, the growth with UO-31 renal is 58.5%; in the assay on TK-10 renal it was 118%; in the assay with ACHN renal, 91.1%; in the assay on CAKI-1 renal, 101%; with A498 renal, 133%; in the assay with MOLT-4 leukemia, 52.9%.
As to `C=C1CC[C@@H]2[C@]3(C)COC(c4ccccc4)O[C@@H]3CC[C@@]2(C)[C@@H]1C/C=C1/C(=O)OCC1OC(C)=O` (stereo not given in full), the growth was -87.3% (active) in the assay with HCT-15 colon; -93.1% (active) with HT29 colon; 55.5% in the assay on SNB-19 CNS; -89.9% (active) in the assay on U251 CNS; -41.4% (active) with PC-3 prostate; -45.1% (active) in the assay on SK-MEL-5 melanoma. Moreover, the growth in the assay with UACC-62 melanoma is -82.7% (active); in the assay on LOX IMVI melanoma it was -100% (active); in the assay with SK-MEL-28 melanoma, -86.9% (active); in the assay with SK-MEL-2 melanoma it was -61.5% (active); in the assay with EKVX NSCLC, 21.8%; in the assay on SN12C renal, -96.9% (active). Further, the growth was -94.1% (active) in the assay with UO-31 renal; -21.2% (active) in the assay on TK-10 renal; -100% (active) in the assay on ACHN renal; 20.6% in the assay with CAKI-1 renal; 129% in the assay on A498 renal; -29.3% (active) in the assay with CCRF-CEM leukemia. In addition, the growth with MOLT-4 leukemia was -28.7% (active).
For the compound `O=C(C1=CNC(=S)NC1c1ccc(O)cc1)c1cc2ccccc2oc1=O` (stereo not given), the growth in the assay with HCT-15 colon was 104%; in the assay with HT29 colon, 106%; with SNB-19 CNS, 97.7%; in the assay with U251 CNS, 102%; with PC-3 prostate, 86.7%; in the assay on SK-MEL-5 melanoma, 101%. Further, the growth in the assay on UACC-62 melanoma was 95.8%; with LOX IMVI melanoma, 91.5%; with SK-MEL-28 melanoma, 118%; in the assay on SK-MEL-2 melanoma it was 101%; in the assay with EKVX NSCLC it was 107%; with SN12C renal, 99.3%. For the same compound, the growth with UO-31 renal was 72.4%; in the assay with TK-10 renal it was 130%; with ACHN renal it was 108%; in the assay on CAKI-1 renal it was 87.6%; in the assay on A498 renal it was 139%; with CCRF-CEM leukemia it was 92%. The growth in the assay with MOLT-4 leukemia is 94.1%.
As to `CCCSc1nc(Nc2ccc(S(N)(=O)=O)cc2)c(C#N)c(-c2ccc(Cl)cc2)n1`, the growth was 21.7% in the assay on HCT-15 colon; 33.6% with HT29 colon; 28.2% in the assay with SNB-19 CNS; -14.8% (active) with U251 CNS; 64.3% in the assay on PC-3 prostate; 55.9% in the assay on SK-MEL-5 melanoma. Moreover, the growth with UACC-62 melanoma was 31.1%; in the assay with LOX IMVI melanoma it was -96.3% (active); in the assay on SK-MEL-28 melanoma, 73.8%; with SK-MEL-2 melanoma, 67.9%; in the assay with EKVX NSCLC, 50.6%; in the assay with SN12C renal, -16.2% (active). Also, the growth in the assay on UO-31 renal is -68.6% (active); with TK-10 renal, -16.4% (active); with ACHN renal it was -66.8% (active); in the assay with CAKI-1 renal, -54.5% (active); with A498 renal, -41.8% (active); in the assay with CCRF-CEM leukemia, 81.4%. Further, the growth in the assay with MOLT-4 leukemia is 50.4%.
